JMJD2A Tudor – qHTS Assay for Inhibitors of JMJD2A-Tudor Domain; 390,000 compounds, 4.4% hits; AlphaScreen JMJD2A-Tudor / H3K4me3 peptide binding; AID 504339, 2011; Lysine-specific demethylase 4A (Homo sapiens), O75164; Potency, µM (doses to about 114 µM), inactives show at the highest dose activity change, negative = inhibition, actives largely listed as inhibitors; also: % is scaled to controls: 0 for no effect and ±100 for the full control effect; nearly all actives have a fitted effect of over 50% in size
Sfp PPTase inh – qHTS Assay for Inhibitors of Bacillus subtilis Sfp phosphopantetheinyl transferase (PPTase). AID 1490, 2009. Biochemical Sfp PPTase activity, qHTS. Potency, µM, inactives show largest response in the series, negative = inhibition, usual class: inhibitors. 4'-phosphopantetheinyl transferase ffp (Bacillus subtilis), Q9F4F7. 310,000 compounds, 3.5% hits;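 also: the enzyme is Sfp with the accession as filed and its product quenches rhodamine fluorescence; 0% = enzyme reaction without inhibitor and -100% = no enzyme wells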
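Sfp 15 nM + cpd, 15 min RT; start w/ rhodamine-CoA 5 uM, BHQ-2-YbbR 12.5 uM (final); 50 mM Hepes pH 7.6, 10 mM MgCl2, 0.01% NP-40, 0.01% BSA; read 525/598 nm at 0 and 30 min.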
HP1b binding inh – HTS for Inhibitors of HP1-beta Chromodomain Interactions with Methylated Histone Tails; Chromobox protein homolog 1 (Homo sapiens), P83916; AlphaScreen HP1-beta / biotin-H3K9me3 peptide binding; Potency, µM (titrated, usually from 114 µM), inactives show at the highest dose activity change, negative = inhibition, usual class: inhibitors; 390,000 compounds, 0.56% hits; also: nearly all actives have a fitted effect of over 70% in size
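Compound inhibition of the preformed complex between 50 nM HP1-beta and 50 nM biotinylated H3K9me3 peptide was read by AlphaScreen. Buffer was PBS pH 7.4 with 0.01% Tween-20. Incubations ran 30 min at room temperature, with 10 ug/mL donor/acceptor beads.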
G9a inh – qHTS Assay for Inhibitors of Histone Lysine Methyltransferase G9a. 350,000 compounds, 8.8% hits. G9a H3K9 monomethylation, AlphaScreen, 2 h. Histone-lysine N-methyltransferase EHMT2 (Homo sapiens), Q96KQ7. Potency, µM (doses to about 102 µM), without a hit: at the top dose activity, negative = inhibition, usual class: inhibitors; also: % is scaled to controls: 0 for no effect and ±100 for the full control effect; nearly all actives have a fitted effect of over 75% in size
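Quantitative HTS format: methyltransferase activity on a biotin-tagged H3K9 peptide is measured by AlphaScreen, using a rabbit anti-monomethyl-H3K9 antibody with streptavidin donor and anti-IgG acceptor beads. Final levels are 20 nM enzyme, 500 nM peptide, 20 uM SAM; 2 h RT.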
BAZ2B block – qHTS Assay for Inhibitors of BAZ2B. AID 504333, 2011. Bromodomain adjacent to zinc finger domain protein 2B (Homo sapiens), Q9UIF8. AlphaScreen BAZ2B-H3K14Ac peptide displacement. Potency, µM (titrated, usually from 114 µM), without a hit: at the top dose activity change, negative = inhibition, hits mostly inhibitors. 360,000 compounds, 4.4% hits; also: % is scaled to controls: 0 for no effect and ±100 for the full control effect; nearly all actives have a fitted effect of over 60% in size
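BAZ2B 50 nM plus b-H3(5-23)K14Ac 50 nM, PBS pH 7.4/0.01% Tween-20, 30 min RT; compound added (max 110 uM), 30 min RT; streptavidin donor/Ni-chelate acceptor beads 10 ug/mL final, 20 min dark; AlphaScreen read.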
TDP1 inh – qHTS Assay for Inhibitors of Tyrosyl-DNA Phosphodiesterase (TDP1). Tyrosyl-DNA phosphodiesterase 1 (Homo sapiens), Q9NUW8. recombinant TDP1, AlphaScreen DNA substrate cleavage. Potency, µM (doses to about 130 µM), for the others: at the highest dose activity change, negative = inhibition, actives largely listed as inhibitors. 350,000 compounds, 0.28% hits. AID 485290, 2010; also: % is scaled to controls: 0 for no effect and ±100 for the full control effect; nearly all actives have a fitted effect of over 40% in size
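Compounds were preincubated with Tdp1 (1 nM final) for 15 min at room temperature before substrate (15 nM final) started a 5 min reaction; beads (10 ug/ml final) were then added for 10 min before AlphaScreen detection.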
* marks the source's active call; other numbers are inactive results; ? = inconclusive; · = no result given; [ ] = dose if it differs, or a comment. Only some compounds are listed: those with a hit (about 12% of all), similar ones and a draw of the others. Calls follow the shape of the dose curve; as a rule, active = well fitted curve in the direction sought with a large enough effect; inconclusive = small, poorly fitted or top-dose-only effect, or another doubt; inactive = no such curve, though single readings can be large; an effect the other way counts as inactive or inconclusive. Potency is read from the fitted curve at half-maximal effect.

SMILES	JMJD2A Tudor	Sfp PPTase inh	HP1b binding inh	G9a inh	BAZ2B block	TDP1 inh
CCOC(=O)c1ccc(NC(=O)CC2C(=O)OCCN2CC)cc1 (configuration not stated)	-11%	-13%	19%	6.3µM*	-49%	-3%
COc1ccc(/C=N/NC(=O)c2cc(O)c(O)c(O)c2)cc1Cn1cc([N+](=O)[O-])cn1	10µM*	-121%	?	14µM*	10µM*	-5%
Cc1nc2sc(C(N)=O)c(N)c2c2c1CCCC2	-2%	79µM*	40%	?	-17%	-1%
CC(=NNc1nc2ccccc2s1)c1ccncn1	?	·	-16%	·	·	·
S=c1[nH]nc(CCc2ccccc2)n1-c1ccc(Cl)cc1	?	?	-19%	?	-27%	0%
c1ccc(Nc2ccccn2)cc1	22µM*	6%	?	6%[59 µM]	1%	7%
COc1ccc(-n2c(=O)c3c4c(sc3n3c(=S)[nH]nc23)CCC4)cc1	10µM*	?	15%	2.5µM*	-14%	-2%
O=C(Nc1ccc(F)cc1)[C@H](Cc1ccccc1)N1Cc2ccccc2C1=O	-19%	·	19%	-9%[59 µM]	-13%	5%
O=C(COC(=O)CCC(=O)c1ccc(F)cc1)Nc1ccc(N2CCOCC2)cc1	-12%	8%	30%	50µM*	-7%	-1%
CN1CCN(CCCNC(=O)c2ccc(/C=C3\Oc4ccccc4N(Cc4ccccc4F)C3=O)cc2)CC1	-34%	56µM*	17%[57 µM]	?	-31%	2%
C=CCOC(=O)N[C@@H](c1ccc(Br)cc1)C(C(C)=O)C(C)=O	·	-13%	·	·	·	3%
O=C(CCCSc1nc2ccccc2s1)Nc1nccs1	16%	-24%	37%	-35%[59 µM]	2%	-2%
Cc1sc2ncnc(N3CCC(C(=O)Nc4nc(-c5cccs5)cs4)CC3)c2c1C	-8%	·	28%	-2%[0.501 µM]	-12%	3%
COc1cc(/C=C2\S/C(=N/S(=O)(=O)c3ccc(C)cc3)NC2=O)c([N+](=O)[O-])cc1OC	6%	6%	21%	?	-37%	3%
CC(=O)Nc1ccc2c(c1)nc(CN1CCCC1)n2C	-1%	-13%	34%	18µM*	-5%	9%
O=C1CN(S(=O)(=O)c2cccc(Cl)c2Cl)c2ccccc2N1	-10%	-5%	14%	50µM*	3%	4%[0.0935 µM]
O=C(O)c1ccc(N/N=C/c2ccc(-c3cc(Cl)ccc3Cl)o2)cc1	40µM*	-26%	-8%	-39%	79µM*	71µM*
COc1cc2c(cc1OC)/C(=C/C(=O)c1ccccc1)NCC2	?	-4%	-17%	?	?	·
O=C(Nc1sc2c(c1C(=O)O)CCC2)c1ccccc1	?	3%	-22%	?	79µM*	·
COc1cc(C#N)ccc1OC(=O)c1cccc(S(=O)(=O)N2CCN(C)CC2)c1	-6%	·	18%	50µM*	11%	-6%
